# Screening results as filed in PubChem.
# Hits are enriched below; roughly 0.79% of the tested compounds scored in any of these assays.
# AmpC inh detg – blocks E. coli AmpC beta-lactamase in detergent assay; Potency, µM (doses to about 114 µM), most hits filed as inhibitors; AmpC hydrolysis of nitrocefin, absorbance 480 nm, 0.01% Triton; 370,000 tested, 0.041% active; P00811; also: nearly all actives have a fitted effect of over 25% in size
# Target sequence (P00811 whole entry, looked up): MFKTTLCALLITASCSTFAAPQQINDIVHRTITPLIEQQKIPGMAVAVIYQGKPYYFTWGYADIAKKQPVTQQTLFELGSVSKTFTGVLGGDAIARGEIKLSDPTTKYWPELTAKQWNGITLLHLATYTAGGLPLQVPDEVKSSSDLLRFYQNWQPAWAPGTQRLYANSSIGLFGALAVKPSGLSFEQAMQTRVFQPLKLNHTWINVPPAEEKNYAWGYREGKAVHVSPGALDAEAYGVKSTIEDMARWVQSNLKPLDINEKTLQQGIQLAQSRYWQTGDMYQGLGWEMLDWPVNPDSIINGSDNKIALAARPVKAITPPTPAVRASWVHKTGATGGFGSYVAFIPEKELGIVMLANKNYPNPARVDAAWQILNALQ
#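 20 mM phosphate pH 7.0 + 0.01% (detergent screen) or 0.0001% Triton X-100; 5.3 nM AmpC reagent; cpd preinc 15 min RT; nitrocefin (800 uM stock) to start; A480 q20 s × 4 min; Activity was normalised to no-enzyme and no-compound control wells.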
# AmpC no deterg – blocks E. coli AmpC beta-lactamase in detergent-free assay | P00811 | AID 485341 | Potency, µM (titrated, usually from 57.1 µM), actives largely listed as inhibitors | AmpC nitrocefin hydrolysis, absorbance 480 nm, 0.0001% Triton | 330,000 tested, 0.52% active; also: nearly all actives have a fitted effect of over 20% in size
#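 AmpC (5.3 nM in the dispensed reagent) in 20 mM phosphate pH 7.0 with 0.01% (detergent screen) or 0.0001% Triton X-100 was preincubated with compounds for 15 min at room temperature. Nitrocefin was then added from an 800 uM solution, and hydrolysis was followed at 480 nm.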
# AMA1 RON2 block – disrupts binding of P. falciparum AMA1 to RON2. Potency, µM (highest dose often 58.2 µM), most hits filed as inhibitors. AlphaScreen AMA1-biotinylated RON2 peptide binding. 360,000 tested, 0.2% active; also: nearly all actives have a fitted effect of over 45% in size
#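 AMA1 (3D7) with his tag at 25 nM final met compounds first, then biotinylated RON2 peptide at 25 nM; detection used donor plus acceptor beads, 10 µg/mL apiece, read by AlphaScreen after 30 min at room temperature.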
# RE007 growth inh – less growth of the S. pombe RE007 Vpr strain. Potency, µM (highest dose often 92.2 µM), usual class: inhibitors. S. pombe RE007 Vpr strain, BacTiter-Glo ATP luminescence, 24 h. 360,000 tested, 0.21% active. AID 651644; active = well fitted falling curve with a large enough effect; inconclusive = small, poorly fitted or top-dose-only effect; inactive = no such curve, though single readings can be large or run the other way; also: nearly all actives have a fitted effect of over 50% in size
#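 Fission yeast strain RE007, carrying one chromosomally integrated HIV-1 vpr copy, was seeded at OD 0.01 in PMG+AL medium with 23 nL pinned compound. After 24 h at 30 °C and 99% humidity, viability was read by BacTiter-Glo luminescence.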
# Numbers stand for hits; 0 = inactive; ? = inconclusive; - = not tested or not shown; [ ] = another dose, or the depositor's remark. Unless noted, calls follow the shape of the dose curve; as a rule, active = well fitted curve in the direction sought with a large enough effect; inconclusive = small, poorly fitted or top-dose-only effect, or another doubt; inactive = no such curve, though single readings can be large; an effect the other way counts as inactive or inconclusive.
SMILES,AmpC inh detg,AmpC no deterg,AMA1 RON2 block,RE007 growth inh
CSCCC(NS(=O)(=O)c1ccc2ccccc2c1)C(=O)OCC(=O)c1ccc(C(C)C)cc1 (configuration not stated),0,7.9µM,0,0
N#Cc1c(-c2ccccc2)cc(-c2ccco2)c(C#N)c1N,0,14µM,-,-
O=C(Cn1ncc2c3ccccc3n(Cc3ccccc3F)c2c1=O)NCc1ccccc1Cl,0,-,-,-
COc1ccc(OC)c(CCNc2ncnc3onc(-c4ccc(F)cc4)c23)c1,0,-,-,-
O=Nc1c(O)n(Cc2ccc(Cl)c(Cl)c2)c2ccccc12,0,2.5µM,0,?
S=C(NNc1cccc(Cl)c1)NC1CCCCC1,0,0,6.31µM,0
COc1ccc(NC(=O)NC(C)c2ccc3c(c2)OCO3)cc1OC (configuration not stated),?,0,0,0
CN1CC(C(=O)c2ccc(Cl)cc2)C(c2ccc(Cl)cc2Cl)C1 (configuration not stated),0,0,31.6µM,0
Cc1cc(NC(=O)NCc2ccco2)ccc1NC(=O)NCc1ccco1,-,-,0,0
COc1ccc(CSc2nc3ccccc3[nH]2)cc1,0,0,0,31.6µM
O=C(N/N=C\C=C\c1ccc(Br)cc1)c1ccc2c(c1)OCO2,45µM,0,0,0
S=C(NCc1ccco1)Nc1cc(-c2ccccc2)[nH]n1,0,16µM,0,0
Cc1ccc(C=C2C=C(c3ccccc3)OC2=O)cc1,-,-,0,0
CN(C)c1ccc(CNC(=O)CCC(=O)N2Cc3ccccc3Oc3ncccc32)cc1,0,-,-,-
CC(=O)/C=C/n1c(=S)oc2ccccc21,0,0,0,40µM
COc1ccc([N+](=O)[O-])c(S(=O)(=O)c2ccccc2)n1,?,0,0,?
C/C(=N\Nc1ncc(Cl)cc1Cl)c1ccccn1,0,0,0,22µM
O=C1C2C3C=CC(C3=C3CCCCC3)C2C(=O)N1c1ccccc1 (configuration not stated),0,0,0,35µM
N#Cc1nc(-c2ccc(F)cc2)oc1NCCN1CCOCC1,?,0.631µM,0,0
CC(=O)c1ccc(NC(=O)c2noc3c2CCC3)cc1,?,?,0,0
N#CCC(=N)N1CCN(c2ccccc2Cl)CC1,0,0.316µM,0,0
CCn1c(SCC(=O)Nc2ccc3c(c2)OCO3)nc2c(c1=O)SC(C)C2 (configuration not stated),0,2.8µM,0,0
COc1cccc(/C(O)=C/c2nc3ccc(C(=O)NCCc4cccc(C)c4)cc3[nH]c2=O)c1,?,11.2µM,0,0
O=C(Nc1ccc(S(=O)(=O)Nc2nccs2)cc1)c1nn(-c2ccc(F)cc2)ccc1=O,0,10µM,0,0
COc1ccc([N+](=O)[O-])c(S(=O)(=O)c2ccc(Cl)cc2)n1,0,0,0,13µM
SMILES,AmpC inh detg,AmpC no deterg,AMA1 RON2 block,RE007 growth inh
O=C(O)c1ccc2c(c1)C1C(Cl)C(Sc3ccccc3[N+](=O)[O-])CC1C(c1cccc([N+](=O)[O-])c1)N2 (configuration not stated),0,17.8µM,0,0
CN1c2ccc([N+](=O)[O-])cc2CC2(C(=O)NC(=O)NC2=O)C1c1ccccc1 (configuration not stated),0,3.98µM,0,0
c1ccc(-c2cn(C[C@H]3CC[C@@H]([C@@H]4CC[C@H](Cn5cc(-c6ccccn6)nn5)O4)O3)nn2)nc1,0,0,1µM,0
O=C(CN(c1ccc(Cl)cc1)S(=O)(=O)c1ccc(Cl)c([N+](=O)[O-])c1)NCCc1ccccc1,0,0,0,0
O=C(O)c1ccc(N/N=C/c2ccc(C(F)(F)F)cc2)cc1,0,0,0,35.5µM
COC(=O)c1ccccc1NC1=C/C(=N\S(=O)(=O)c2cccs2)c2ccccc2C1=O,0,0,3.16µM,0
O=C(N/N=C/C=C/c1ccc2c(c1)OCO2)c1ccc([N+](=O)[O-])cc1,?,0,0,0
CCOc1ccc(-n2ccc(=O)c(C(=O)Nc3ccc(S(=O)(=O)Nc4nccs4)cc3)n2)cc1,0,0,0,0
COC(=O)c1ccccc1NC1=C/C(=N\S(=O)(=O)c2ccc(C(=O)O)cc2)c2ccccc2C1=O,0,0,?,?
CC(C)(C)c1ccc(/C=N/Nc2ccc(C(=O)O)cc2)cc1,0,0,0[11.6 µM],?
CCCCCOC(=O)CSc1nc2sc3c(c2c(=O)n1-c1ccccc1)CC(C)(CC)OC3 (configuration not stated),0,-,-,-
Cc1ccccc1-n1c(-c2csc3ccccc23)n[nH]c1=S,?,0,0,0
COc1ccc(OC)c(NC(=O)c2nc(SCc3ccc(F)cc3)ncc2Cl)c1,0,-,-,-
Cc1[nH]c2ccccc2c1C(=O)C(C)OC(=O)c1ccccc1NCCO (configuration not stated),?,28µM,0,0
CCOC(=O)c1c(NC(=O)CSc2cn(CCNC(=O)c3ccccc3F)c3ccccc23)sc2c1CCC2,0,-,-,-
O=C1CN(C(=O)Cc2ccc(F)cc2)C(c2ccccc2)c2cc(Cl)ccc2N1 (configuration not stated),0,-,-,-
CCOc1ccc(CNC(=O)c2ccc3c(c2)c(C)c(C)n3Cc2ccccc2)cc1OC,0,-,-,-
COc1ccc(NC(=O)CC2C(=O)N(c3cccc(OC)c3)C(=O)N2Cc2ccc3c(c2)OCO3)cc1 (configuration not stated),0,-,-,-
COc1ccc(CCNC(=O)CN(c2ccccc2)S(=O)(=O)N(C)C)cc1,0,-,-,-
CN1c2ccc([N+](=O)[O-])cc2CC2(C(=O)NC(=O)N(c3ccccc3)C2=O)C1c1ccccc1 (configuration not stated),0,0,0,0
S=C(Nc1cccc(Cl)c1)NC1CCCCC1,0,0,0,0
COc1cc(C2Nc3cccc4cccc(c34)N2)cc(OC)c1O,0,31.6µM,0,0
CCOc1ccc(CNCc2c(C(=O)O)n(Cc3ccccc3F)c3cc(OC)ccc23)cc1,0,-,-,-
Cc1cc(/C=N/n2c(COc3ccccc3)nc3ccccc3c2=O)c(O)c([N+](=O)[O-])c1,?,20µM,?,?
O=C(CSc1ccc(-c2cccnc2)nn1)c1ccc([N+](=O)[O-])cc1,0,0,0,0
SMILES,AmpC inh detg,AmpC no deterg,AMA1 RON2 block,RE007 growth inh
O=C(Nc1ccc2c(c1)N(C1CCCC1)C(=O)c1ccccc1S2)c1ccccc1F,0,-,-,-
CCOc1ccc(NC(=O)CCCc2nc(-c3cccc(OC)c3)no2)cc1,0,-,-,-
NS(=O)(=O)c1ccc(NC(=O)c2ccc(S(=O)(=O)N3CCc4ccccc43)cc2)cc1,0,17.8µM,0,0
CC(=O)N1CCc2c(sc(NC(=O)CSc3ccccc3)c2-c2nc3ccccc3s2)C1,0,-,-,-
Cc1[nH]c2ccccc2c1C(=O)C(C)OC(=O)c1ccc(NC(=O)CC#N)cc1 (configuration not stated),0,0,0,0
O=C(CSc1ccc(-c2ccccn2)nn1)c1ccc([N+](=O)[O-])cc1,0,0,13µM,0
